Results filed as inconclusive are left out. Active and inactive are the calls of the source. How the source made its calls, unless noted: active means hit-call score of the fitted dose curve at least 0.9, where 1 is the maximum; inactive means score below 0.9.
Columns and labels:
[1] = target: human RAR-related Orphan Receptor beta (RORb), RORB (gene 6096) (UniProt Q92753); assay: ATG_RORb_TRANS: Attagene TRANS-FACTORIAL HepG2 Assay for human RAR-related Orphan Receptor beta (RORb) (AID 2283010; active means hit-call score of the fitted dose curve at least 0.9, where 1 is the maximum)
How it was run: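 Multiplexed transcription-factor reporter assay: HepG2 cells transiently carrying NR-Gal4/GAL4-UAS constructs, 24 h treatment, mRNA quantified by RT-PCR plus capillary electrophoresis fluorescence; activity scored as induction over DMSO.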

[2] = read-out: E-selectin (Homo sapiens) (UniProt P16581); assay: BSK_3C_Eselectin: BioMAP Diversity Plus: 3C Assay for Eselectin Biomarker Activity (AID 2283015); details: primary human endothelial cells (HUVEC); actives raise or lower the signal
How it was run: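 ELISA read-out of E-selectin on endothelial monolayers after 24 h chemical treatment. Human umbilical vein primary cells served as the system, with DMSO defining baseline activity for bidirectional fitting.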

[3] = read-out: Interleukin-1 alpha (IL1a), IL1A (gene 3552); assay: BSK_BE3C_IL1a: BioMAP Diversity Plus: BE3C Assay for Interleukin-1 alpha (IL1a) Biomarker Activity (AID 2283016); details: primary human bronchial epithelial cells; actives raise or lower the signal
How it was run: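 Measured in human lung primary bronchial epithelial cells: IL-1a by ELISA at 24 h after dosing, with bidirectional fitting against DMSO.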

[4] = read-out: Monocyte Chemoattractant Protein-1 (MCP1), CCL2 (gene 6347); assay: BSK_3C_MCP1: BioMAP Diversity Plus: 3C Assay for Monocyte Chemoattractant Protein-1 (MCP1) Biomarker Activity (AID 2283017); details: primary human endothelial cells (HUVEC); actives raise or lower the signal
How it was run: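 ELISA read-out of MCP-1 from human umbilical vein endothelial cell cultures harvested 24 h post-dosing. Gain or loss of signal was fitted relative to DMSO.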

[5] = read-out: Monocyte Chemoattractant Protein-1 (MCP1), CCL2 (gene 6347); assay: BSK_4H_MCP1: BioMAP Diversity Plus: 4H Assay for Monocyte Chemoattractant Protein-1 (MCP1) Biomarker Activity (AID 2283018); details: primary human endothelial cells (HUVEC); actives raise or lower the signal
How it was run: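 Primary human umbilical vein endothelium is exposed to chemical for 24 h before MCP-1 is assayed by ELISA. Concentration-response fitted bidirectionally relative to DMSO.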

[6] = read-out: Human Leukocyte Antigen - DR isotype (HLADR), HLA-DRA (gene 3122); assay: BSK_3C_HLADR: BioMAP Diversity Plus: 3C Assay for Human Leukocyte Antigen - DR isotype (HLADR) Biomarker Activity (AID 2283019); details: primary human endothelial cells (HUVEC); actives raise or lower the signal
How it was run: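 ELISA readout of surface HLA-DR on human umbilical vein endothelium, taken 24 h after chemical treatment. Gain- and loss-of-signal were both fitted relative to DMSO.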

[7] = read-out: Interleukin-8 (IL8), CXCL8 (gene 3576); assay: BSK_3C_IL8: BioMAP Diversity Plus: 3C Assay for Interleukin-8 (IL8) Biomarker Activity (AID 2283020); details: primary human endothelial cells (HUVEC); actives raise or lower the signal
How it was run: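 Using DMSO-treated wells as the baseline, bidirectional curve fitting was applied to ELISA-measured IL-8 from human umbilical vein endothelial cultures sampled 24 h after compound addition.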

[8] = read-out: Monokine induced gamma interferon (MIG), CXCL9 (gene 4283); assay: BSK_3C_MIG: BioMAP Diversity Plus: 3C Assay for Monokine induced gamma interferon (MIG) Biomarker Activity (AID 2283021); details: primary human endothelial cells (HUVEC); actives raise or lower the signal
How it was run: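 ELISA-measured MIG in dosed HUVEC 3C cultures at 24 h, analysed by bidirectional fitting with DMSO defining baseline activity.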

[9] = target: human Vitamin D Receptor (VDR), VDR (gene 7421) (UniProt P11473); assay: ATG_VDR_TRANS: Attagene TRANS-FACTORIAL HepG2 Assay for human Vitamin D Receptor (VDR) (AID 2283022; active means hit-call score of the fitted dose curve at least 0.9, where 1 is the maximum)
How it was run: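 Steps: transfect HepG2 with GAL4-UAS-driven reporter constructs; dose compounds 24 h; isolate RNA, reverse-transcribe, PCR-amplify with 6-FAM-labelled primer extension and HpaI digestion; quantify fragments by capillary electrophoresis relative to DMSO.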

[10] = BSK_3C_SRB: Viability Assessment in the BioMAP Diversity Plus: 3C Assay (AID 2283023); details: primary human endothelial cells (HUVEC);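 further: fitted both ways against DMSO so a hit may be signal rise or drop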
How it was run: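 Absorbance at 560 nm of sulforhodamine B-stained (0.1%) total protein served as a cytotoxicity readout in human umbilical vein endothelial cells, 24 h after chemical treatment. Signal was fitted bidirectionally relative to DMSO.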

[11] = read-out: Matrix Metallopeptidase 1 (MMP1), MMP1 (gene 4312); assay: BSK_BE3C_MMP1: BioMAP Diversity Plus: BE3C Assay for Matrix Metallopeptidase 1 (MMP1) Biomarker Activity (AID 2283024); details: primary human bronchial epithelial cells; actives raise or lower the signal
How it was run: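 In this multiplexed primary-cell system, human bronchial epithelium received chemicals for 24 h before an ELISA for MMP1. Values reflect bidirectional fits normalised to the DMSO baseline.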

[12] = BSK_3C_Vis: BioMAP Diversity Plus: 3C Assay for Morphology Visualization (AID 2283025); details: primary human endothelial cells (HUVEC);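 further: fitted both ways so gain or loss versus DMSO counts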;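 on AC50: light microscopy image of cell morphology used as background control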
How it was run: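 Light-microscopy morphology readout, 24 h exposure, human primary umbilical vein endothelium; analysed relative to DMSO with bidirectional fitting.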

[13] = read-out: Pselectin, SELP (gene 6403); assay: BSK_4H_Pselectin: BioMAP Diversity Plus: 4H Assay for Pselectin Biomarker Activity (AID 2283026); details: primary human endothelial cells (HUVEC); actives raise or lower the signal
How it was run: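 Bidirectional fits against DMSO gave the endpoint. Cells: primary human umbilical vein endothelium, chemical-treated for 24 h before ELISA detection of P-selectin.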

[14] = BSK_4H_SRB: Viability Assessment in the BioMAP Diversity Plus: 4H Assay (AID 2283027); details: primary human endothelial cells (HUVEC);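 further: cells exposed to compound for 24 h before staining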;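 on AC50: curves fitted both ways versus DMSO so AC50 may be loss or gain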
How it was run: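 Cytotoxicity read-out in primary human endothelial cells: after 24 h compound exposure, cells were TCA-fixed (10%), stained with 0.1% SRB and absorbance taken at 560 nm. Values fitted in both directions relative to DMSO.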

[15] = BSK_BE3C_SRB: Viability Assessment in the BioMAP Diversity Plus: BE3C Assay (AID 2283028); details: primary human bronchial epithelial cells;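 on AC50: fitted both ways so AC50 may mark signal gain or loss versus DMSO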
How it was run: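 Cells (human bronchial epithelial, primary) are treated with chemicals, and after 24 h the parallel cultures are fixed in 10% TCA. These are then stained with 0.1% SRB and read at 560 nm. Gain or loss of signal is fitted relative to DMSO.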

[16] = read-out: Thrombomodulin, THBD (gene 7056); assay: BSK_3C_Thrombomodulin: BioMAP Diversity Plus: 3C Assay for Thrombomodulin Biomarker Activity (AID 2283029); details: primary human endothelial cells (HUVEC); actives raise or lower the signal
How it was run: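 In a multiplexed primary-cell system, human umbilical vein endothelium received chemical and was assayed 24 h later for thrombomodulin by ELISA. Parallel cultures were SRB-stained (0.1% SRB after 10% TCA fixation, read at 560 nm) to flag cytotoxicity.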

[17] = target: human RAR-related Orphan Receptor gamma (RORg), RORC (gene 6097) (UniProt P51449); assay: ATG_RORg_TRANS: Attagene TRANS-FACTORIAL HepG2 Assay for human RAR-related Orphan Receptor gamma (RORg) (AID 2283011; active means hit-call score of the fitted dose curve at least 0.9, where 1 is the maximum)
How it was run: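 First, HepG2 liver cells were transfected with GAL4-UAS-driven reporter constructs and the RORg-Gal4 fusion. Next, they were treated with chemical for 24 h. Finally, reporter mRNA was quantified by RT-PCR and capillary electrophoresis, with upward activity fitted against DMSO.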

[18] = target: Retinoic acid receptor RXR-alpha (Homo sapiens) (UniProt P19793); assay: ATG_RXRa_TRANS: Attagene TRANS-FACTORIAL HepG2 Assay for human Retinoid X Receptor alpha (RXRa) (AID 2283012; active means hit-call score of the fitted dose curve at least 0.9, where 1 is the maximum)
How it was run: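 Chimeric NR-GAL4 trans-activation in HepG2, 24 h treatment; reporter transcripts quantified by fluorescence on capillary electrophoresis, analysed for upward change from DMSO.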

[19] = target: human Retinoid X Receptor beta (RXRb), RXRB (gene 6257) (UniProt P28702); assay: ATG_RXRb_TRANS: Attagene TRANS-FACTORIAL HepG2 Assay for human Retinoid X Receptor beta (RXRb) (AID 2283013; active means hit-call score of the fitted dose curve at least 0.9, where 1 is the maximum)
How it was run: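 After a 24 h incubation with test chemical, transfected HepG2 cells carrying NR-Gal4 fusions and GAL4-UAS reporter transcription units yield RNA whose reporter cDNA is FAM-labelled, HpaI-cut and sized by capillary electrophoresis; increases over DMSO are scored.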

[20] = target: human Thyroid Receptor alpha (THRa1), THRA (gene 7067) (UniProt P10827); assay: ATG_THRa1_TRANS: Attagene TRANS-FACTORIAL HepG2 Assay for human Thyroid Receptor alpha (THRa1) (AID 2283014; active means hit-call score of the fitted dose curve at least 0.9, where 1 is the maximum)
How it was run: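 Reporter transcript induction, read by capillary electrophoresis of 6-FAM-labelled RT-PCR products, reflects activity of a transfected THRa1-Gal4 fusion in HepG2 liver cells. Cells were dosed for 24 h; activity was fitted in the positive direction against DMSO.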

Measured: AC50

Chain of human Vitamin D Receptor (VDR), VDR (gene 7421) (P11473 whole entry, looked up, the tested form may be a part): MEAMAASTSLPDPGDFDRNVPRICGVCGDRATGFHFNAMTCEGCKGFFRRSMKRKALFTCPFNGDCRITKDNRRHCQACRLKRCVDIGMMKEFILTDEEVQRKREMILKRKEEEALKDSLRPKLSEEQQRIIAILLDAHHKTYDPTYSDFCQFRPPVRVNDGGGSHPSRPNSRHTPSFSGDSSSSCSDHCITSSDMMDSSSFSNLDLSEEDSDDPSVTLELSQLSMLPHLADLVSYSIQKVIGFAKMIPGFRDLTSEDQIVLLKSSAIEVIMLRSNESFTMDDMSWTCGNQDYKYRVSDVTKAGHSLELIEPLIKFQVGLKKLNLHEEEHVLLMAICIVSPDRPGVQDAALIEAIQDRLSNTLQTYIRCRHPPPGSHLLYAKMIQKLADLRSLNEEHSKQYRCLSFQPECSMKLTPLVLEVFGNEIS
Chain of E-selectin (Homo sapiens) (P16581 whole entry, looked up): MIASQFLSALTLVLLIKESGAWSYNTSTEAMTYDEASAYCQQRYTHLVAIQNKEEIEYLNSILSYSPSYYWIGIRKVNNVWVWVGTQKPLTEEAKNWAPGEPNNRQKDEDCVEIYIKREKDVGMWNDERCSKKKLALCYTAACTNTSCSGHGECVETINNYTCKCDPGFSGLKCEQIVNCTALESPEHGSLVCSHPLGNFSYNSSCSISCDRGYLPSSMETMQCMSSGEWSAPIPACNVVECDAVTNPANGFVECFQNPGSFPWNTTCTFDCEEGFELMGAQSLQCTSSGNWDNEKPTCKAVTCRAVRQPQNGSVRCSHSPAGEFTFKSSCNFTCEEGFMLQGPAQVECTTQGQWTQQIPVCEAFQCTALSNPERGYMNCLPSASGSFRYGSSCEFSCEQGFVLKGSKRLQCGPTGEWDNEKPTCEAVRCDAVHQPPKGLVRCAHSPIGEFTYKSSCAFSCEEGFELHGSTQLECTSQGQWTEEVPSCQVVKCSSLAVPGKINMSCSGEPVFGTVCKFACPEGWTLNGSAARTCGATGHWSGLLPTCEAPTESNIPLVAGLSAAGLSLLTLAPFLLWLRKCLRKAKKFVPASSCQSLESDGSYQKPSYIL
Chain of human Retinoid X Receptor beta (RXRb), RXRB (gene 6257) (P28702 whole entry, looked up, the tested form may be a part): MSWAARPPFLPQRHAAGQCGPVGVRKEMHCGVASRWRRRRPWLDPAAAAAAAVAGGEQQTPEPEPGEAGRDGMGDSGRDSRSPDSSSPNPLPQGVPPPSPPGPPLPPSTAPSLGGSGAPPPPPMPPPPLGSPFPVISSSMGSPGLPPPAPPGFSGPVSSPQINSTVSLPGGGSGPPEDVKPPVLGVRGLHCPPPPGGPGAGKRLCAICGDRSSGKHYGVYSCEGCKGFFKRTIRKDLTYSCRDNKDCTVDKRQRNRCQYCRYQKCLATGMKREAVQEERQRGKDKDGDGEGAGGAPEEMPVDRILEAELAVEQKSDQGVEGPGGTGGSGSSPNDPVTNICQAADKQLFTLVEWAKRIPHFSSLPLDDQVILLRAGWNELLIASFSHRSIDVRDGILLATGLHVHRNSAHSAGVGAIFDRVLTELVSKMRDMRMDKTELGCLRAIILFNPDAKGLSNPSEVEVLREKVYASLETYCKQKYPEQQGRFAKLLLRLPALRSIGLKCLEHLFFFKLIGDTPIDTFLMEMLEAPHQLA
Chain of Retinoic acid receptor RXR-alpha (Homo sapiens) (P19793 whole entry, looked up, the tested form may be a part): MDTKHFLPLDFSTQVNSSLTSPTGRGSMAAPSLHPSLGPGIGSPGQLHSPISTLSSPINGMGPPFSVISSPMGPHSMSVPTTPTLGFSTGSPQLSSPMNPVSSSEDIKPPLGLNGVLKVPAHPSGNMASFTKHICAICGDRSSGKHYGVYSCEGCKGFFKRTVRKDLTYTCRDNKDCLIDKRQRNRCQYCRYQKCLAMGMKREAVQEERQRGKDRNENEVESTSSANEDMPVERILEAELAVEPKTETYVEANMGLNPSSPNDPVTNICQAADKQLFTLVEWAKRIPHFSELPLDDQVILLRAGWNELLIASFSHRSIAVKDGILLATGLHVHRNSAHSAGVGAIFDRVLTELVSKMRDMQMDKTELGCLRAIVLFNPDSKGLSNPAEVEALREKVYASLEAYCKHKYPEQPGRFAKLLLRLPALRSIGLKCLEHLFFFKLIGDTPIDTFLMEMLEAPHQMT
Chain of human Thyroid Receptor alpha (THRa1), THRA (gene 7067) (P10827 whole entry, looked up, the tested form may be a part): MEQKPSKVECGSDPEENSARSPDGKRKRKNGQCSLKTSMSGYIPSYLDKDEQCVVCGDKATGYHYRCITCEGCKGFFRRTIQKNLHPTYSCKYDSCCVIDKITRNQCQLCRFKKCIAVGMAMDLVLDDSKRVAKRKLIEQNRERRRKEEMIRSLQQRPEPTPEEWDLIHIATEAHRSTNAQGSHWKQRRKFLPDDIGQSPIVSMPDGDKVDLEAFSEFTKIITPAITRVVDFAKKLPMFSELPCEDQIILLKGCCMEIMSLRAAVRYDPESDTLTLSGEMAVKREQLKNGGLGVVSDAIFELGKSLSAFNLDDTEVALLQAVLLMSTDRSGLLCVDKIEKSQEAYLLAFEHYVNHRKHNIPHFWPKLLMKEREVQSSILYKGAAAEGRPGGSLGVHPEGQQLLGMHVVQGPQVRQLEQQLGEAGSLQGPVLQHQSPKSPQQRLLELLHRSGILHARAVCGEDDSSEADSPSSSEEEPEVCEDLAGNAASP
Chain of human RAR-related Orphan Receptor gamma (RORg), RORC (gene 6097) (P51449 whole entry, looked up, the tested form may be a part): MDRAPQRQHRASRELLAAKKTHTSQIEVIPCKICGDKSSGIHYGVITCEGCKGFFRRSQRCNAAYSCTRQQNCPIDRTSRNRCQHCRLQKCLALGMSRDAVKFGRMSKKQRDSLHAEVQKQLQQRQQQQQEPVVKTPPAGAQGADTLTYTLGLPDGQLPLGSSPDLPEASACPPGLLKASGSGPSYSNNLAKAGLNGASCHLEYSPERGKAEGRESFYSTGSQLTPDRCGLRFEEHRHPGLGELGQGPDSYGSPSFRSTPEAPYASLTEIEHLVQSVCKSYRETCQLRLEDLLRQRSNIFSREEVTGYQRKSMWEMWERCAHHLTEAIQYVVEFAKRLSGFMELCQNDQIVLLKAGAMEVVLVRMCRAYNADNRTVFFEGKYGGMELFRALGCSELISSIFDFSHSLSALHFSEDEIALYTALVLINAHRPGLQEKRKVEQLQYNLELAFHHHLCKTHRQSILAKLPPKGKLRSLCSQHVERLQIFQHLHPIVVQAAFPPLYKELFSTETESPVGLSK
Chain of human RAR-related Orphan Receptor beta (RORb), RORB (gene 6096) (Q92753 whole entry, looked up, the tested form may be a part): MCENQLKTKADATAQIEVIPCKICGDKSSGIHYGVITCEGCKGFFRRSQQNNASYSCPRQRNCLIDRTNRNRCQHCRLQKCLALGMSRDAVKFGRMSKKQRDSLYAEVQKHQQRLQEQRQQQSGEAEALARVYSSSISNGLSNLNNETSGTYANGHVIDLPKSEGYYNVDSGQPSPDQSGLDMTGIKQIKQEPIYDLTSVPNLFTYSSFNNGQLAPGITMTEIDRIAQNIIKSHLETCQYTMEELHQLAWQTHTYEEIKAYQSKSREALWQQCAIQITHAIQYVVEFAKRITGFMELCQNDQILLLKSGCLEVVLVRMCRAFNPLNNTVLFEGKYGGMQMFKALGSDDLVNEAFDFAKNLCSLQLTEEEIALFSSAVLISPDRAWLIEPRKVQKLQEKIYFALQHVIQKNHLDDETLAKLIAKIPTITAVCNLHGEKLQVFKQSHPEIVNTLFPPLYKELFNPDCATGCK

COC(=O)c1ccccc1C(=O)OC
not listed: [17] | [18] | [19] | [20]
inactive: all other assays above

N#Cc1nn(-c2c(Cl)cc(C(F)(F)F)cc2Cl)c(N)c1S(=O)C(F)(F)F (stereo not given)
inactive: [17] | [18] | [19] | [3] | [8] | [9] | [11]
active: [20] 48.7 µM | [2] 20 µM | [4] 30.5 µM | [5] 23.1 µM | [6] 14 µM | [7] 27.8 µM | [10] 32.8 µM | [12] 37.5 µM | [13] 20 µM | [14] 33.5 µM | [15] 18 µM

CCNc1nc(Cl)nc(NCC)n1
not listed: [1] | [16] | [17] | [20]
inactive: all other assays above
